# This is a sample that favours compounds with a hit; in the whole collection about 7.5% have one here.
# SMN2 splice enh: qHTS Assay for Enhancers of SMN2 Splice Variant Expression | HEK293 SMN2-luciferase splicing reporter, luminescence, 30-36 h | Potency, µM (series often up to 46.1 µM), inactives show top-dose activity change, positive = activation, usual class: activators | 210,000 compounds, 2.8% hits | AID 1458, 2008; note: % of control where 0% means no effect; nearly all actives have a fitted effect of over 55% in size
#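 HEK293 cells carry an SMN2 […]–luciferase reporter in which exon 7 inclusion puts luciferase in frame. Cells were plated 10-12 h before compound addition, then incubated 30-36 h at 37C. ONE-Glo luminescence was read; sodium butyrate at 4.5 mM final served as control.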
# FLuc counter: qHTS profiling assay for firefly luciferase inhibitor/activator using purifed enzyme and Km concentrations of substrates (counterscreen for miR-21 project). AID 588342, 2011. Potency, µM (titrated, usually from 57.5 µM), for the others: at the highest dose activity change, negative = inhibition, most hits filed as inhibitors. 360,000 compounds, 6.9% hits. purified FLuc, Km substrates, luminescence inhibition;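 note: plate controls were vehicle for no effect and reference inhibitor for full effect; nearly all actives have a fitted effect of over 55% in size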
# Target sequence (P08659 whole entry, looked up): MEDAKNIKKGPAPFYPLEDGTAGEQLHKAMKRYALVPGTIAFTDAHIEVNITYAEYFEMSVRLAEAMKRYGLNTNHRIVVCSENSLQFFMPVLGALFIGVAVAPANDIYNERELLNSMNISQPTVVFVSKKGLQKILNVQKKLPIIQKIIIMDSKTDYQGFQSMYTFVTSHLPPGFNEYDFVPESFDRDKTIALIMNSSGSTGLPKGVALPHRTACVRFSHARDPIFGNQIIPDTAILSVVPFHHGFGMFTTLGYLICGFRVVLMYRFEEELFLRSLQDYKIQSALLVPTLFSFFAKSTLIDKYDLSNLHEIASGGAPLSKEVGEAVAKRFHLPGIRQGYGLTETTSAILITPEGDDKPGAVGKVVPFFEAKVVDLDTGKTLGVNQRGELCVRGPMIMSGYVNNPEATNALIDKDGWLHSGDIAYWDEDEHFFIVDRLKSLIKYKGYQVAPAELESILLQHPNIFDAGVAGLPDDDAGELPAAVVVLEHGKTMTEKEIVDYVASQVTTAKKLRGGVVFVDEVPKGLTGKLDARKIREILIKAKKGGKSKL
#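 Biochemical qHTS of compounds, final roughly 60 µM downward over six points, against 10 nM purified firefly luciferase using Km concentrations of substrates (10 uM D-luciferin, 10 uM ATP) in Tris acetate pH 7.5 buffer; luminescence output.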
# Rab9 promoter act: qHTS Assay for Rab9 Promoter Activators | 320,000 compounds, 2.8% hits | Huh7 Rab9 promoter-luciferase reporter, luminescence, 24 h | Potency, µM (top dose mostly 9.22 µM), for inactives: at the top dose activation, negative = inhibition, hits mostly activators; note: % of control where 0% means no effect; nearly all actives have a fitted effect of over 60% in size
#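 Steps: seed 1500 Huh7 Rab9-luc cells per well, rest 2 h at 37 °C; add compound in DMSO; incubate 24 h; add luciferase reagent, 10 min ambient; read luminescence.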
# ELG1 genotoxic: qHTS screen for small molecules that induce genotoxicity in human embryonic kidney (HEK293T) cells expressing luciferase-tagged ELG1. HEK293T ELG1-luciferase reporter, luminescence, 16 h. Potency, µM (series often up to 46 µM), for the others: at the top dose activity change, positive = activation, hits mostly activators. 330,000 compounds, 1.3% hits; note: % of control where 0% means no effect; nearly all actives have a fitted effect of over 60% in size
#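 Step 1: seed 2,000 HEK293T ELG1-luciferase cells per well. Step 2: add compound or DMSO, incubate 16 hr at 37 °C. Step 3: ONE-Glo, 30 min at room temperature, read luminescence.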
# NPC1 promoter act: qHTS Assay for NPC1 Promoter Activators; Huh7 NPC1 promoter luciferase reporter, 24 h; Potency, µM (doses to about 9.22 µM), for the others: top-dose activation, most hits filed as activators; 320,000 compounds, 2.4% hits; AID 485313, 2010; note: % of control where 0% means no effect; nearly all actives have a fitted effect of over 60% in size
#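 Luciferase expression driven by the NPC1 promoter was measured in stably transfected Huh7 cells after a 24 h compound incubation, using a luciferase reagent and a luminescence read.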
# KinaseGlo FLuc: Counterscreen for Luciferase (Kinase-Glo TM) Inhibition. AID 1379, 2008. 200,000 compounds, 0.28% hits. Luciferin 4-monooxygenase (Photuris pensylvanica), Q27757. Kinase-Glo luciferase, ATP luminescence, 8 min. Potency, µM (doses to about 38.3 µM), without a hit: at the top dose activity change, negative = inhibition, usual class: inhibitors; note: % is set by controls: 0 for no effect and ±100 for the full control effect; nearly all actives have a fitted effect of over 60% in size
#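 Inhibition of Kinase-Glo luciferase light generation was assessed at 10 uM ATP in pH 7.2 imidazole buffer, with luminescence measured after eight minutes at ambient temperature.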
# The depositor's hits bear a star; ? = inconclusive; . = no result shown; [ ] = another dose, or the depositor's remark. Calls come from the whole dose curve; as a rule, active = well fitted curve in the direction sought with a large enough effect; inconclusive = small, poorly fitted or top-dose-only effect, or another doubt; inactive = no such curve, though single readings can be large; an effect the other way counts as inactive or inconclusive. Potency is the fitted concentration of half-maximal effect.
SMILES,SMN2 splice enh,FLuc counter,Rab9 promoter act,ELG1 genotoxic,NPC1 promoter act,KinaseGlo FLuc
O=C(Nc1cccc(-c2nn[nH]n2)c1)c1cccs1,.,?,?,-3%,2.8µM*,.
COc1ccc(CC(=O)N2CCN(c3ccccn3)CC2)cc1,12%,1%,2%,0%,-5%,4%
Cc1cc(C(=O)NCCC2=CCCCC2)c(C)o1,11µM*,?,10µM*,?,1µM*,-1%
Cc1ncc(CO)c(CNc2ccc(-c3nc4ccccc4[nH]3)cc2)c1O,.,3.4µM*,1.6µM*,?,1µM*,.
Cc1cc(C(N)=O)c2ccccc2n1,2%,2%,6%,0%,0%,2%
COc1cccc(/C=N/Nc2nc3ccccc3[nH]2)c1O,.,2.7µM*,-16%,?,-24%,.
COc1ccc(/C=C/c2nc(-c3ccccc3O)n[nH]2)cc1OC,?,12µM*,?,?,?,3%
Cc1cc(C)cc(NC(=O)C(NS(=O)(=O)c2cccc3nsnc23)c2ccccc2)c1 (stereo not given),15%,?,.,.,.,.
COc1ccc(-c2cc3c(=O)n(CC(=O)NCCCc4ccccc4)ncn3n2)cc1,.,?,4µM*,?,2.8µM*,.
O=C(NC(=S)N1CCCCCC1)c1ccc(Cl)cc1Cl,.,2%,-1%,-6%,-3%,4%
O=C(CCC(=O)c1ccc(Oc2ccccc2)cc1)Nc1ccc(C(=O)O)cc1,.,19µM*,0%,0%,-1%,.
Cc1cc(C)cc(NC(=O)Nc2ccc3c(c2)N(C)C(=O)CS3)c1,-11%,?,-2%,-16%,-2%,-2%
Cn1cccc1-c1nc2ccc(NC(=O)c3ccccc3)cc2[nH]1,28%,15µM*,28%,?,16%,0%
CC(C)(C)c1oc(C(=O)O)cc1CN1CCOCC1,.,0%,-4%,-2%,-3%,.
Cc1nn(-c2ccccc2)c(N)c1N=Nc1cccnc1,13µM*,13µM*,?,18µM*,?,-1%
Clc1cccc(-c2ccc(C=Nc3ccc(N4CCOCC4)cc3)o2)c1Cl,.,3.4µM*,0%,1%,1%,-13%
O=C(Nc1ccc(S(=O)(=O)N2CCOCC2)cc1)c1ccc(Br)o1,-22%,1%,-7%[1.84 µM],-4%,2%,-1%
COC(=O)c1cccc(NC(=O)/C=C/c2ccc([N+](=O)[O-])cc2)c1,-10%,2.4µM*,2%,-4%,8%,-2%
Cn1c(SCc2ccc(C#N)cc2Cl)nc2ccccc21,14µM*,6µM*,3.5µM*,21µM*,2.2µM*,-12%
COc1cc(/C=N/NC(=O)c2cccc(NC(=O)c3ccccc3C)c2)ccc1O,.,19µM*,-1%,-10%,12%,.
Cc1cc(Cn2nc(-c3ccccc3)cc2C(=O)NCC2CC2)on1,.,-3%,2%,1%,-5%,.
COc1cc(/C=N/Nc2ccc(Cl)c(C(=O)O)c2)ccc1OC(=O)c1ccco1,3%,?,26%,-20%,?,3%
Cc1ccc2c(CC(=O)N3CCN(c4cccc(Cl)c4)CC3)coc2c1C,-10%,-8%,.,.,.,.
Cc1ccc(NC(=O)CCNC(=O)c2ccccc2Cl)nc1,.,-1%,0%,10%,-1%,.
COc1ccc(-c2ccc(SCC(=O)NCc3ccco3)nn2)cc1OC,3%,21µM*,3%,6%,6%,-2%
CCOC(=O)c1c(C)[nH]c(C)c1C(=O)COC(=O)c1ccc(Cl)nc1,.,.,.,1%,.,.
CCCCN(C(=O)CSc1n[nH]c(-c2ccc(C)cc2)n1)c1c(N)n(CCCC)c(=O)[nH]c1=O,.,8.5µM*,-3%,?,-1%,.
O=C(N/N=C\c1cccc(Cl)c1)c1ccc(Cn2cc(Br)c([N+](=O)[O-])n2)o1,-35%,5.4µM*,-2%,-1%,1%,-4%
